Assay [1] is described as follows: yeast TOR pathway RPL19A-GFP modulators, primary screen, cell-based, S. cerevisiae, multiplex flow cytometry (AID 1862; in the data active = percent of DMSO control GFP below about 86%;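 note: lower values mimic rapamycin by blocking the RPL19A rise seen in DMSO cells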). The following applies: S. cerevisiae RPL19A-GFP strain, flow cytometry fluorescence, 3 h; at 10 µM; stronger effect = lower value.
A short description of assay [2]: modulators of MEP2-GFP levels in yeast, primary screen, S. cerevisiae, multiplex flow cytometry (AID 1867;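 active = GFP response, as percent of the DMSO control, above the screen-wide mean plus 3 SD, about 139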;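 note: median GFP channel fluorescence of barcode-gated MEP2-GFP cells measured by flow cytometry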). Conditions: S. cerevisiae MEP2-GFP strain, 3 h, at 10 µM, stronger effect = higher value, 100% means same as DMSO wells. (A flow cytometer gives signals particle by particle.)
A short description of assay [3]: modulators of CIT2-GFP expression in yeast, primary screen, S. cerevisiae, GFP fusion, multiplex flow cytometry (AID 1870;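 active = percent response above a set limit, the screen-wide mean plus 3 SD, cut at about 130% in these data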;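 note: barcoded CIT2-GFP strain pooled with four other GFP strains with rapamycin as positive control; median GFP fluorescence per well over plate mean of DMSO wells so 100% = DMSO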). Conditions: 3 h, at 10 µM, stronger effect = higher value.
Assay [4] can be described thus: modulators of LAP4-GFP expression in yeast, primary screen, S. cerevisiae, multiplex flow cytometry (AID 1873;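 active = GFP signal, as percent of the solvent control, above the screen mean plus 3 SD, about 149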). Conditions: 3 h, at 10 µM, stronger effect = higher value.
Assay [5] is described as follows: modulators of AGP1-GFP expression in yeast TOR pathway, primary screen, cell-based, multiplex flow cytometry, S. cerevisiae (AID 1887;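 active = GFP signal above the screen-wide mean plus 3 SD, that is over about 124.5% of the solvent control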;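 note: AGP1-GFP fusion strain of S. cerevisiae within a five-strain barcoded multiplex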). The following applies: 3 h, at 10 µM, stronger effect = higher value.
Assay [6] in a line: inhibitors of CD8+ T cell-vesicle binding, pilot screen, LFA-1/ICAM-1 modulator project, MLPCN validation set, flow cytometry (AID 2523;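 active = response below a set limit, under 55% cells CD8-positive and vesicle-bound, and CD8 cells' 90th-percentile brightness under 279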;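 for vesicle binding response: mean PE anti-B7-1 fluorescence of CD8+ cells relative to row control; 100% = QL9-loaded vesicles with DMSO vehicle in the same plate row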). The following applies: 2C mouse CD8+ T cells, at 7 µM, stronger effect = lower value; double positive events: measured here: CD8+/vesicle+ event percentage.
Assay [7] has as its target Integrin beta-1 (Homo sapiens) + Integrin alpha-4 (Homo sapiens) (UniProt P13612+P05556). Briefly: inhibition of HUTS-21 binding to VLA-4, pilot screen, VLA-4 allosteric modulator project, U937 cells, HUTS-21 mAb, flow cytometry, validation set (AID 2674;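 active = inhibition above 50%, about 3 SD of the validation set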;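 note: antibody binding induced by the VLA-4 ligand LDV present at three times its Kd; 0% = LDV ligand with antibody and no compound and 100% = antibody without LDV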). The following applies: HUTS-21 LIBS mAb binding, at 6.7 µM, stronger effect = higher value, binding induced by LDV ligand.
Assay [8] in a line: superoxide lowering in aged yeast cells, pilot screen, validation compound set (AID 2706;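 active = superoxide response below 65% of plate, a cut near 3 SD across the whole screen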;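 note: yeast exposed to compound for one week at 30 degrees C before staining; 100% = mean of all compound wells on the same plate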). The following applies: S. cerevisiae aging, superoxide DHE fluorescence; at 10 µM; stronger effect = lower value.
In assay [9] the target is Beta-adrenergic receptor kinase 1 (Homo sapiens) (UniProt P25098). The assay is described as follows: GRK2 binders displacing RNA aptamer, biochemical, validation, human GRK2, bead flow cytometry (AID 488806;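 active = aptamer binding inhibition above 30%, about 3 SD of noise from non-fluorescent compounds; inactive = inhibition at or below 30%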). The following applies: bead-bound GRK2, FAM-aptamer displacement, at 10 µM, stronger effect = higher value.
Sequence of Beta-adrenergic receptor kinase 1 (Homo sapiens) (P25098 whole entry, looked up): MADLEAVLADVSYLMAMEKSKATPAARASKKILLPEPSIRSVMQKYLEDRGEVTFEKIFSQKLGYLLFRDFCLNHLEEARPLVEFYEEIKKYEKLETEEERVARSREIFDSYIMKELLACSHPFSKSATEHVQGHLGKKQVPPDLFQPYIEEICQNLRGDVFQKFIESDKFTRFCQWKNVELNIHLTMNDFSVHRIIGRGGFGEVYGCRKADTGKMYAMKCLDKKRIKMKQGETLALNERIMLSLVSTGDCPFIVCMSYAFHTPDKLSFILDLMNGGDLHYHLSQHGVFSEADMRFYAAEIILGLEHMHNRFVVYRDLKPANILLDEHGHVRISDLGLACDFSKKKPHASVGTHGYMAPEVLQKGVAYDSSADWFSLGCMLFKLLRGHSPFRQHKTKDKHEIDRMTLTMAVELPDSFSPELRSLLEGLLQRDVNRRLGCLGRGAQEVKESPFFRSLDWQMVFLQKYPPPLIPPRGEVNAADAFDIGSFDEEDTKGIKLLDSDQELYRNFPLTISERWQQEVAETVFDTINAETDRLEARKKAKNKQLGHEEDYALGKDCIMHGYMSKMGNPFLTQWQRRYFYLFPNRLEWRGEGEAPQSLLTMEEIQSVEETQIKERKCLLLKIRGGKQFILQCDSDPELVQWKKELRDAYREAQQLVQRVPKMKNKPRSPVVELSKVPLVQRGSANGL
Assay [10] has as its target Beta-2 adrenergic receptor (Homo sapiens) (UniProt P07550). Briefly: beta2AR agonists driving receptor internalization, pilot screen, cell-based, FAP fluorogen, flow cytometry, validation set (AID 504459;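 active = percent response above 42, roughly 3 SD of non-fluorescent test compounds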;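 note: agonist-driven loss of surface beta2AR via internalization measured by FAP dye flow cytometry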). Conditions: Am2.2-beta2AR cells, FAP surface receptor flow cytometry; at 10 µM; stronger effect = higher value.
Assay [11] addresses AP-2 complex subunit beta (Homo sapiens) (UniProt P63010). The assay is described as follows: inhibitors of arrestin peptide binding to AP2, pilot screen, biochemical, validation set, GST-AP2 beads, flow cytometry (AID 504541;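 active = inhibition above 54%, about 3 SD of non-fluorescent compounds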;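 note: AP2 carries R879A mutation and is captured from E. coli lysate; bead-bound FITC arrestin peptide fluorescence measuring arrestin peptide binding to AP2; 0% = DMSO wells and 100% = excess unlabeled arrestin peptide control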). Conditions: FITC arrestin peptide, at 10 µM, stronger effect = higher value, AP2 beta2 appendage fragment, R879A mutant.
The nature of assay [12]: yeast V-ATPase proton transport modulators, S. cerevisiae, pHLuorin, HTS validation (AID 504600; in the data active = response above about 15%;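 note: plate controls were DMSO for no effect and reference compound for full effect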). Conditions: S. cerevisiae pHLuorin cytosolic pH, at 10 µM, stronger effect = higher value.
The subject of assay [13] is anti-desmoglein-3 scFv antibody binding to human DSG3. The assay is described as follows: inhibitors of anti-DSG3 scFv binding to DSG3, pilot screen, biochemical, validation compound set, bead-based, flow cytometry (AID 588368;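 active = binding below the plate cutoff, the plate median minus 3 SD, with a reading above zero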;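 note: signal is the median channel fluorescence of bead-bound GFP antibody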). The following applies: Protein G beads, DSG3-Fc, scFv-GFP binding, at 10 µM, stronger effect = lower value.
Assay [14] can be described thus: inhibitors of fungal efflux pumps CDR1, CDR2, MDR1, pilot screen, validation compound set, multiplex, phenotypic (AID 588506;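 active = efflux inhibition above 0.42, the validation set average plus 4 SD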;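 note: Nile Red retained in cells so higher fluorescence means more efflux inhibition; 0 = negative control wells and 1 = enniatin B 25 µM full block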). The following applies: S. cerevisiae pump-expressing triplex, Nile Red efflux flow cytometry; at 10 µM; stronger effect = higher value; the pumps come from Candida albicans.
The target in assay [15] is ATP-binding cassette sub-family B member 6 (Homo sapiens) (UniProt Q9NP58). The assay is described as follows: ABCB6 transporter inhibitors, pilot screen, K562-ABCB6 cells, flow cytometry, validation set (AID 588550).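 Note: 0% = DMSO wells and 100% = benzethonium chloride 70 µM positive control.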 The following applies: K562-ABCB6 porphyrin accumulation, 1 h, at 10 µM, stronger effect = higher value.
Sequence of ATP-binding cassette sub-family B member 6 (Homo sapiens) (Q9NP58 whole entry, looked up): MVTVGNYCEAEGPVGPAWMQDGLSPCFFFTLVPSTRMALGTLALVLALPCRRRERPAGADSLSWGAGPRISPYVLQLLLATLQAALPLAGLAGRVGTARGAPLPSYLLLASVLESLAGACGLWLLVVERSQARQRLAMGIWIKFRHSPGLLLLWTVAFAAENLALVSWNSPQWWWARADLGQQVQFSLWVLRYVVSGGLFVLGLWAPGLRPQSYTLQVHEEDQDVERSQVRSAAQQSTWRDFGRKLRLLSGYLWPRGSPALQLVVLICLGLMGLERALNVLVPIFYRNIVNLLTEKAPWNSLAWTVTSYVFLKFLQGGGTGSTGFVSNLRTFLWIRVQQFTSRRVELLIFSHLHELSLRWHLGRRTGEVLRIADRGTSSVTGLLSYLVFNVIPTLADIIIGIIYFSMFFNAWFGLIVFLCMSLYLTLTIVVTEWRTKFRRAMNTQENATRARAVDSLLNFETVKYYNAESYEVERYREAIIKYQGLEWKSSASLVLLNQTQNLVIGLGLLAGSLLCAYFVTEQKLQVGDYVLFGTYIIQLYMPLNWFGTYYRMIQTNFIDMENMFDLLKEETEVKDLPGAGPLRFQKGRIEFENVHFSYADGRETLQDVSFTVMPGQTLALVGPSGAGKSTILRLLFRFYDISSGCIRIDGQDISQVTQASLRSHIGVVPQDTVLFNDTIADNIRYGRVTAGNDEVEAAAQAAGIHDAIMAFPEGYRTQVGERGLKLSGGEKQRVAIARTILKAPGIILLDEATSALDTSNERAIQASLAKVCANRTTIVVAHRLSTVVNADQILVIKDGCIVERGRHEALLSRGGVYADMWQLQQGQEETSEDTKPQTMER
Assay [16] is described as follows: promoters of myeloid differentiation in arrested cells, primary screen, cell-based, GFP/MAC1 double positive, flow cytometry, validation set (AID 588685;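 active = differentiation response of at least 50%, scaled between solvent and reference control, from cells with both markers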;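 note: compound exposure lasts four days before antibody staining and flow analysis; 0% = DMSO wells and 100% = 5 µM fulvestrant positive control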). The following applies: ER-HoxA9 marrow cells, stronger effect = higher value, normalized: vehicle 0, fulvestrant 100.

Records with an inconclusive call do not appear. Activity calls are given as the source filed them.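 Rule for the calls, unless noted: active = inhibition above the screen-wide mean plus 3 SD, about 51%; inactive = the rest.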

Sequence of Integrin beta-1 (Homo sapiens) + Integrin alpha-4 (Homo sapiens) (P05556 whole entry, looked up): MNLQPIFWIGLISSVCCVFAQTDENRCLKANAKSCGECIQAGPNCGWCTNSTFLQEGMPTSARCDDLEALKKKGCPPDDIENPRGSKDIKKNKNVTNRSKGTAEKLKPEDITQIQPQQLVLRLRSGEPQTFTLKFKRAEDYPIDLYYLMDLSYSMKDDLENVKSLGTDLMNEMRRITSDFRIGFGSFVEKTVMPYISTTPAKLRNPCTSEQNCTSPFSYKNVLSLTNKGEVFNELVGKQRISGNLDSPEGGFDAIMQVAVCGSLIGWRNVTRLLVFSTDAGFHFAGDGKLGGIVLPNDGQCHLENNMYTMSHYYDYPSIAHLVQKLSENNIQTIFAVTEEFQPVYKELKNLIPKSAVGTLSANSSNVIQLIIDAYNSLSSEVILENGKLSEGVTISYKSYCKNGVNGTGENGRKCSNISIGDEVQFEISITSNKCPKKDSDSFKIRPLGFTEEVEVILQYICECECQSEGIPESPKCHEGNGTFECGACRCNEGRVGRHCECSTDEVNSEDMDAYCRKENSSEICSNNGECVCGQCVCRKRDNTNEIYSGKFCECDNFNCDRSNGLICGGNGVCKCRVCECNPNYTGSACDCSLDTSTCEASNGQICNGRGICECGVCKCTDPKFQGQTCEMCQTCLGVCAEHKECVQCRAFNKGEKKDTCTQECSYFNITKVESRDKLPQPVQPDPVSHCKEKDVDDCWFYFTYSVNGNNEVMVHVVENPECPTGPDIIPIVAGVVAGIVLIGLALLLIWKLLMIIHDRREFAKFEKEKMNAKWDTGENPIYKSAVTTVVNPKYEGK
Sequence of Integrin beta-1 (Homo sapiens) + Integrin alpha-4 (Homo sapiens) (P13612 whole entry, looked up): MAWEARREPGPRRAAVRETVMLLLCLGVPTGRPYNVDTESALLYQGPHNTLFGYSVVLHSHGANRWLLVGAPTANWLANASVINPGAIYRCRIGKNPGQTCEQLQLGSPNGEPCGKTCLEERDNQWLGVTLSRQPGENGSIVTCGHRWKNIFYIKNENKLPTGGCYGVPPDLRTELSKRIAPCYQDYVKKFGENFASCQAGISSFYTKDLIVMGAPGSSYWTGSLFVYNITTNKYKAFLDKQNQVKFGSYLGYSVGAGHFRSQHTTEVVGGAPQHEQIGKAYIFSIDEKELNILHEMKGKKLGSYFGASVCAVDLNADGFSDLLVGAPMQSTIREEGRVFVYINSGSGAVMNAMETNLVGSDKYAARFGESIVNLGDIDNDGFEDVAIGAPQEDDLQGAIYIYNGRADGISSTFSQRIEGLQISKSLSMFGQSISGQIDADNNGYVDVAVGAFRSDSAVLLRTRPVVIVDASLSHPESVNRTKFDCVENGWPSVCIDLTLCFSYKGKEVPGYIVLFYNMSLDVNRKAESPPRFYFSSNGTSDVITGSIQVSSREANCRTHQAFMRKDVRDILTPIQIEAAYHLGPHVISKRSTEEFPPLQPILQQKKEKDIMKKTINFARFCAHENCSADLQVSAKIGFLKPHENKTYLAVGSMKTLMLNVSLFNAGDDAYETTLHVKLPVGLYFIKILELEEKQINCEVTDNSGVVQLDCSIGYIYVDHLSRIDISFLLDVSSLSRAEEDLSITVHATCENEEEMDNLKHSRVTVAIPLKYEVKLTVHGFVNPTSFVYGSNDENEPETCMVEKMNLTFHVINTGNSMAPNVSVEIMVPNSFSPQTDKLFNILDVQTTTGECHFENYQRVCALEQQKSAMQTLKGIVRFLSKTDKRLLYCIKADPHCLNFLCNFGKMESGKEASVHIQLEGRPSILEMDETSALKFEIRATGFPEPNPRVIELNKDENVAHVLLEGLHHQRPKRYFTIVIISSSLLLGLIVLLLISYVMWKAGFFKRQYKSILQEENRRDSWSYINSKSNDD
Sequence of Beta-2 adrenergic receptor (Homo sapiens) (P07550 whole entry, looked up): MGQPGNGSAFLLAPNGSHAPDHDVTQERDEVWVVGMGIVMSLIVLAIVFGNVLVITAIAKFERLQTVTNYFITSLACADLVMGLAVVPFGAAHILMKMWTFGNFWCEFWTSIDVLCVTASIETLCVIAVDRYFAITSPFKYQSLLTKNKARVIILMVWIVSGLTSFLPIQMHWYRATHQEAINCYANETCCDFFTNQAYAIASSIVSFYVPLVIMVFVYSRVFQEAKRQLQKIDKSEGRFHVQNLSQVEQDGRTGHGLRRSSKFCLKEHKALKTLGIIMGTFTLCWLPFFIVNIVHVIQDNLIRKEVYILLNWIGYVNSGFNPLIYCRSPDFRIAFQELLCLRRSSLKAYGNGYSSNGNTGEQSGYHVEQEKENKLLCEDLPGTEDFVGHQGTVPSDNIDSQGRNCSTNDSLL
Sequence of AP-2 complex subunit beta (Homo sapiens) (P63010 whole entry, looked up, the tested form may be a part, one chain of several): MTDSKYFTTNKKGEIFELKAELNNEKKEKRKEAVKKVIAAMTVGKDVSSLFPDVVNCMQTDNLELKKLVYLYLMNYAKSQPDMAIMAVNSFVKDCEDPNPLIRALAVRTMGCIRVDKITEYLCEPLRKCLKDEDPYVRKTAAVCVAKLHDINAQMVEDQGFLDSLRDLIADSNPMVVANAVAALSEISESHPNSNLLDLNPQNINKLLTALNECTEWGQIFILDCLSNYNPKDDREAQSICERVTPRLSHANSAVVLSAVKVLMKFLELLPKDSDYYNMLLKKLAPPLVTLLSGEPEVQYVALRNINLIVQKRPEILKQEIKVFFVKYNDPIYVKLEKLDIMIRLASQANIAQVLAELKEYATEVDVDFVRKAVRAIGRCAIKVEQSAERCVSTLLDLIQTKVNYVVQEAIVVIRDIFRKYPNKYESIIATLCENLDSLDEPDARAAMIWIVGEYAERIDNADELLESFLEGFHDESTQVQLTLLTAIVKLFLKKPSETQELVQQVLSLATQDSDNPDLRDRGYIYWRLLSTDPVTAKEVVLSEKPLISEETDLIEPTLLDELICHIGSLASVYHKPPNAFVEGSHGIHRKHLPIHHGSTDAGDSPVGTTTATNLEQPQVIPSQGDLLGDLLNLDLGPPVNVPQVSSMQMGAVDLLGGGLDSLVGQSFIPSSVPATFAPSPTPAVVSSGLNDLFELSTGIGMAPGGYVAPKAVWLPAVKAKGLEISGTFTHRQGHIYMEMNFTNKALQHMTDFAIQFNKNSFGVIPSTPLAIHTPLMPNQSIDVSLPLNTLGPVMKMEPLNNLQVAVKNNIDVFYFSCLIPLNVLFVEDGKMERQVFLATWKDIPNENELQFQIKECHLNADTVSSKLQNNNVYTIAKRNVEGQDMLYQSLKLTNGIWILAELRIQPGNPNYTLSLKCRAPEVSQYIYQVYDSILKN

`CCn1c(/C=C/c2ccccc2)nc2ccccc2c1=O`: the percent of DMSO control GFP in [1] is 98.8% (inactive). Further, the GFP response vs DMSO in [2] was 111% (inactive); in assay [4] it was 122% (inactive). For the same compound, the percent response of DMSO control in assay [3] is 78.7% (inactive). Also, the GFP response, % of DMSO in assay [5] is 92.6% (inactive). In assay [6], the double positive events worked out at 59.1%. Also, in assay [6], the vesicle binding response is 134% (inactive). Further, the inhibition was 7.76% (inactive) in assay [7], -8.94% (inactive) in assay [11] and 7% (inactive) in [15]. The superoxide response (% of plate) in [8] is 102% (inactive). Also, in assay [9], the aptamer binding inhibition is 3% (inactive). Besides, the response in [10] was 18.5% (inactive); in assay [12], 1.61% (inactive). In addition, the binding (% of control) in assay [13] is 101% (inactive). In addition, the efflux inhibition (fraction of control) in assay [14] was 0.08 (inactive). The differentiation response in assay [16] was 18.4% (inactive).

`COc1ccc(C2OC(=O)Cc3cc(OC)c(OC)cc32)cc1` (stereo not drawn): in assay [1], the percent of DMSO control GFP is 90.6% (inactive). Also, the GFP response vs DMSO in assay [2] is 127% (inactive); in assay [4] it was 82.5% (inactive). In assay [3], the percent response of DMSO control was 91.3% (inactive). For the same compound, in [5], the GFP response, % of DMSO is 88% (inactive). Also, in [6], the double positive events came out at 63.4%. In addition, the vesicle binding response in assay [6] is 177% (inactive). For the same compound, the inhibition in assay [7] was -6.15% (inactive); in [11] it was -4.51% (inactive); in assay [15], 7% (inactive). For the same compound, the superoxide response (% of plate) in assay [8] was 94.5% (inactive). Besides, the aptamer binding inhibition in [9] was 2% (inactive). Also, the values for the response in [10] and in assay [12] were -3.02% (inactive) and -1.1% (inactive), respectively. Further, in assay [13], the binding (% of control) was 103% (inactive). The efflux inhibition (fraction of control) in assay [14] was -0.38 (inactive). In [16], the differentiation response was 3.28% (inactive).

As to `COC(=O)c1ccc(-c2ncc(-c3cccc4ccccc34)o2)cc1`, the percent of DMSO control GFP in assay [1] is 98.2% (inactive). In addition, the GFP response vs DMSO is 104% (inactive) in assay [2] and 125% (inactive) in assay [4]. The percent response of DMSO control in assay [3] was 105% (inactive). The GFP response, % of DMSO in [5] was 109% (inactive). The same compound came in with a double positive events in assay [6] of 61.1%. Further, the vesicle binding response in assay [6] is 170% (inactive). Moreover, the inhibition is -29.2% (inactive) in [7], 21.1% (inactive) in assay [11] and 1% (inactive) in [15]. The superoxide response (% of plate) in assay [8] was 97.3% (inactive). In addition, in assay [9], the aptamer binding inhibition is -1% (inactive). Besides, the response is -17.7% (inactive) in [10] and -15.9% (inactive) in [12]. The binding (% of control) in assay [13] was 90.5% (inactive). For the same compound, the efflux inhibition (fraction of control) in [14] is 0.17 (inactive). The differentiation response in assay [16] was 6.83% (inactive).

`Cc1ccc(-c2nn(-c3cccc(F)c3)cc2CN2CCN(c3ccccn3)CC2)o1`: the percent of DMSO control GFP in assay [1] was 101% (inactive). Moreover, the GFP response vs DMSO in assay [2] was 107% (inactive); in assay [4], 123% (inactive). The percent response of DMSO control in [3] was 92% (inactive). Also, the GFP response, % of DMSO in [5] is 101% (inactive). The compound further had a double positive events in assay [6] of 54.2%. Also, in assay [6], the vesicle binding response was 2920% (inactive). In addition, the inhibition in assay [7] is 0.94% (inactive); in assay [11], 5.48% (inactive); in assay [15] it was 12% (inactive). Also, in [8], the superoxide response (% of plate) is 95.7% (inactive). The aptamer binding inhibition in [9] is 5% (inactive). Besides, the response in assay [10] was 25.4% (inactive); in assay [12], -6.07% (inactive). Moreover, the binding (% of control) in assay [13] was 101% (inactive). In assay [14], the efflux inhibition (fraction of control) is 0.37 (inactive). Besides, the differentiation response in assay [16] is -23.2% (inactive).

A word on the inhibition: it is the drop in the measured response relative to a control, in per cent.

The values are drawn from PubChem BioAssay.
